Over roughly 81,000 sequences, “one-hybrid fitness for binding parS DNA” has its median near -0.17; the highest 2% begin near 0.51. Only a selection was taken, and the highest values are over-represented in it overall.
B1: Caulobacter ParB omega fusion; a variant is named by its letters at X, in order, B8GW30 (parent)
chain: MESVVVGEPGMSEGRRGLGRGLSALLGEVDAAPAQAPGEQLGGSREAPIEILQRNPDQPRRTFREEDLEDLSNSIREKGVLQPILVRPSPDTAGEYQIVAGERAWRAAQRAGLKTVPIMVRELDDLAVLEIGIIENVQRADLNVLEEALSYKVLMEKFERTQENIAQTIGKSXSHVANXMRLLXLPDEVQSYLVSGELTAXHARAIAAAADPVALAKQIIEGGLSVRETEALARKAPNLSAGKSKGGRPPRVKDTDTQALESDLSSVLGLDVSIDHRGSTGTLTITYATLEQLDDLCNRLTRGI

Variants of: B1
Experiment: one-hybrid fitness for binding parS DNA (scaled: cognate 1, non-cognate 0); higher = stronger binding
Details: with parS DNA site
Procedure, shortened: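 Pre- and post-selection plasmids were Illumina-sequenced, three replicate libraries were pooled, and any variant with under 10 reads was removed. The libraries were Caulobacter ParB with four specificity codons randomised, selected in E. coli USO through a HIS3 reporter whose site is 19 bp from the promoter. Cells grew 48 hours at 37°C on M9 without histidine, with 0.1 mM IPTG and 5 mM 3-AT. Fitness is the log change in variant-to-wild-type read ratio, rescaled against cognate and non-cognate.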

Variant	one-hybrid fitness for binding parS DNA
ASNF	≤ 0.2
STMD	≤ 0.2
THAI	≤ 0.2
HFAT	≤ 0.2
VNIM	≤ 0.2
GRPC	≤ 0.2
ANQN	≤ 0.2
HYCT	≤ 0.2
RKCG	0.971
RKHF	≤ 0.2
RKRD	≤ 0.2
RKRP	≤ 0.2
RKHR	≤ 0.2
RKCQ	≤ 0.2
RKCM	0.286
RKRG	0.851
RKHG	0.925
QYTT	≤ 0.2
HLKG	≤ 0.2
TWTY	≤ 0.2
QNAG	≤ 0.2

Variant	one-hybrid fitness for binding parS DNA
GTTH	≤ 0.2
SETA	≤ 0.2
TDDG	≤ 0.2
QFHD	≤ 0.2
RMGT	0.937
RMRT	0.812
RMDF	0.223
RMRM	0.379
RMNT	0.904
RMNF	0.237
RMDT	0.794
RMRQ	≤ 0.2
RMND	≤ 0.2
RMGK	≤ 0.2
RMDL	≤ 0.2
RMGF	0.269
GTPS	≤ 0.2
EHHI	≤ 0.2
KHQH	≤ 0.2
PMNI	≤ 0.2
RECV	≤ 0.2

Variant	one-hybrid fitness for binding parS DNA
NATT	≤ 0.2
LRNV	≤ 0.2
MRHY	≤ 0.2
KGRF	≤ 0.2
YADG	≤ 0.2
YTRC	≤ 0.2
QWHV	≤ 0.2
RMST	0.945
RMSM	0.37
RMYD	≤ 0.2
RMQT	0.921
RMQP	≤ 0.2
RMYT	0.923
RMYP	≤ 0.2
RMQD	0.318
RMSF	0.258
VHYL	≤ 0.2
ADVS	≤ 0.2
GAPV	≤ 0.2
SQVL	≤ 0.2
AMKY	≤ 0.2

Variant	one-hybrid fitness for binding parS DNA
GIMG	≤ 0.2
SACQ	≤ 0.2
RWLW	≤ 0.2
RMFP	≤ 0.2
RMFS	1.07
RMAH	0.282
RMAN	0.46
RMFD	≤ 0.2
RMAS	0.991
PWEY	≤ 0.2
LATA	≤ 0.2
RLDI	≤ 0.2
ENYW	≤ 0.2
AEQK	≤ 0.2
RYFN	0.425
RYFS	1.02
RYAS	0.917
RYAP	≤ 0.2
RYAH	≤ 0.2
RYFP	≤ 0.2
PWFC	≤ 0.2

Reference: a collection of fitness landscapes (doi:10.1016/j.celrep.2020.107928)
